Laboratory results from the supplement of paper PMC8540655.
Values without a mark were called inactive.

Test system: Aedes aegypti larvae
Experiment: larval motility relative to same well at 0 h (fraction); higher = more motile (less active compound), active = 0.4 or less
Details: 10 µM
Summary of the method: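 Each 96-well plate held about 10 Aedes aegypti larvae per well in 100 µL, along with solvent and larvicide control wells. Compounds were present at 10 µM with 1% v/v DMSO, and INVAPP recorded 200-frame movies at 100 ms intervals at 0, 2 and 24 h. Relative motility divides each well's score by its baseline score from the first recording, with the median taken across independent larval batches, of which there were three.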

SMILES | larval motility (2 h) | larval motility (24 h)
Cc1ccc(Oc2ccccc2-c2csc(NC3=NCCCN3)n2)c(C)c1 | 0.774 | 0.786
CCCC(=O)OCCc1ccccc1 | 0.51 | 0.648
CCC[C@H](NC(=O)[C@@H]1[C@H]2CCC[C@H]2CN1C(=O)[C@@H](NC(=O)[C@@H](NC(=O)c1cnccn1)C1CCCCC1)C(C)(C)C)C(=O)C(=O)NC1CC1 | 0.881 | 0.577
Cc1nc(Nc2ccc(F)cc2)nc(N2CCc3ccccc3C2C)c1C (configuration not stated) | 0.774 | 0.644
NNC(=O)c1ccncc1 | 0.924 | 0.744
CC(C)(C)c1ccc(C(=O)NC(=O)N2CCCc3ccccc32)cc1 | 0.973 | 0.629
O=C(O)c1cc(-c2ccc(Br)cc2)nc2ccc(Cl)cc12 | 1.05 | 0.76
COc1ccc2sc3c(c2c1)NC(C)CNC3=O (configuration not stated) | 0.748 | 0.959
C=C(C)[C@@H]1CC[C@]2(C(=O)O)CC[C@]3(C)[C@H](CC[C@@H]4[C@@]5(C)CC[C@H](O)C(C)(C)[C@@H]5CC[C@]43C)[C@@H]12 | 1.08 | 1.18
COc1ccc2cc3[n+](cc2c1OCCN(CCn1cncn1)Cc1ccc(F)cc1F)CCc1cc2c(cc1-3)OCO2 | 0.821 | 0.778
O=C(O)c1ccccc1Sc1ncnc2sc3c(c12)CCC3 | 0.968 | 0.722
O=C(O)CSc1cc(NS(=O)(=O)c2cccc3cccnc23)c2ccccc2c1O | 0.969 | 0.675
Cn1c2ccccc2c(=O)c2c(O)cccc21 | 1.15 | 1.13
CC(C)(C)NC(=O)[C@@H]1C[C@@H]2CCCC[C@@H]2CN1C[C@@H](O)[C@H](Cc1ccccc1)NC(=O)[C@H](CC(N)=O)NC(=O)c1ccc2ccccc2n1 | 1.43 | 1.49
CC(C)c1cc2c(cc1S(=O)(=O)O)[C@@]1(C)CCC[C@@](C)(C(=O)O)[C@@H]1CC2 | 0.784 | 0.697
Clc1cc2nc(C3CCNCC3)n(Cc3ccc(CNCCc4cnc[nH]4)cc3)c2cc1Cl | 0.575 | 0.981
CC(C)=CCC/C(C)=C/CNCCNC1C2CC3CC(C2)CC1C3 (configuration not stated) | 0.85 | 0.924
CC(C)(C)c1ccc(C(Cn2cccc(C(F)(F)F)c2=O)NC2Cc3ccccc3C2)cc1 (configuration not stated) | 0.686 | 0.846
CC[C@@]1(O)C(=O)OCc2c1cc1n(c2=O)Cc2cc3c([N+](=O)[O-])cccc3nc2-1 | 0.324 (active) | 0.433
NC[C@H]1O[C@H](O[C@H]2[C@H](O)[C@@H](O[C@H]3O[C@H](CO)[C@@H](O)[C@H](N)[C@H]3O)[C@H](N)C[C@@H]2N)[C@H](N)C[C@@H]1O | 0.727 | 1.43
NC(=S)N/N=C/c1ncccc1N | 0.987 | 0.773
N#CCN1C(=O)COc2cc(F)c(N3C(=O)c4ccccc4C3=O)cc21 | 0.915 | 1.91

SMILES | larval motility (2 h) | larval motility (24 h)
Cc1cc(C)n(O)c(=O)c1 | 0.846 | 0.863
O=C(Nc1nnc(-c2ccc(Cl)cc2)o1)c1ccc(F)cc1 | 1.18 | 0.816
COc1nc2ccc(Br)cc2cc1[C@@H](c1ccccc1)[C@@](O)(CCN(C)C)c1cccc2ccccc12 | 0.838 | 0.679
CCC(CC)[C@H](NC(C)=O)[C@@H]1[C@H](O)[C@@H](C(=O)O)C[C@H]1NC(=N)N | 0.729 | 1.91
CC(C)CCN1C(=O)C(C2=NS(=O)(=O)c3cc(NS(C)(=O)=O)ccc3N2)=C(O)[C@@H]2[C@H]3CC[C@H](C3)[C@@H]21 | 0.853 | 0.888
Cc1[nH]c2ccccc2c1CCNCc1ccc(/C=C/C(=O)NO)cc1 | 1.05 | 1.18
COc1cc(C)c2c(Oc3cccc(C(F)(F)F)c3)c(OC)cc(NC(C)CCCN)c2n1 (configuration not stated) | 0.654 | 0.385 (active)
Nc1nc(Nc2ccc3nc(-c4ccc(F)cc4)cc(N)c3c2)cc(-c2ccccc2)n1 | 0.547 | 0.261 (active)
COc1ccc(C2CNC(=O)C2)cc1OC1CCCC1 (configuration not stated) | 0.834 | 0.959
COC(=O)Nc1nc2cc(Sc3ccccc3)ccc2[nH]1 | 0.997 | 0.306 (active)
CC(=N)N1CC[C@H](SC2=C(C(=O)O)N3C(=O)[C@@H]([C@@H](C)O)[C@H]3C2)C1 | 1.05 | 0.809
C=CCc1cc(Cc2cnc(N)nc2N)cc(OC)c1O | 1.05 | 1.18
COc1cc(NS(=O)(=O)c2ccc(C)cc2)c2ncccc2c1 | 0.89 | 0.666
O=c1cc(OCc2ccccc2)ccn1Cc1ccccc1 | 1.27 | 1.69
CC[C@@H](CO)NCCN[C@@H](CC)CO | 0.527 | 0.604
Cc1ncc([N+](=O)[O-])n1CC(O)CN1CCOCC1 (configuration not stated) | 1.3 | 0.789
O=c1cc(NCCCN[C@@H]2CCOc3c(Br)cc(Br)cc32)[nH]c2ccsc12 | 0.659 | 1.28
N[C@H](CCC(=O)N[C@@H](Cc1c[nH]c2ccccc12)C(=O)O)C(=O)O | 0.936 | 0.838
Fc1ccc(-c2nc(-c3c[nH]c4ccc(Br)cc34)[nH]c2-c2ccc(F)cc2)cc1 | 0.737 | 0.9
O=C(/C=C/n1cnc(-c2cc(C(F)(F)F)cc(C(F)(F)F)c2)n1)NNc1cnccn1 | 0.908 | 1
O=C(Nc1[nH]c(=O)ncc1F)c1ccccc1 | 0.527 | 0.773
Cc1nc2ccc(Oc3ccccc3)cc2c2c1CCN2CCc1ccccc1 | 0.607 | 0.774

SMILES | larval motility (2 h) | larval motility (24 h)
OC[C@@H]1CC[C@H](n2cnc3c(O)ncnc32)O1 | 1.15 | 0.963
CCc1c(OCC2CCC2)c2cc(F)ccc2[nH]c1=O | 1.07 | 1.08
O=C1[C@H](CC[C@H](O)c2ccc(F)cc2)[C@@H](c2ccc(O)cc2)N1c1ccc(F)cc1 | 0.873 | 1.08
CC(C)n1cnc2c(NCc3ccccc3)nc(NCc3ccccc3)nc21 | 1.3 | 1.42
O=C(/C=C\n1cnc(-c2cc(C(F)(F)F)cc(C(F)(F)F)c2)n1)NNc1ccccn1 | 1.12 | 1.17
O=C(O)c1cc(-c2ccccc2)nc2ccccc12 | 0.53 | 0.971
Nc1cc(N)c2nc(-c3ccccc3)c(Nc3ccc(F)cc3)nc2c1 | 0.877 | 0.892
CSC[C@H]1CN(Cc2c[nH]c3c(N)ncnc23)C[C@@H]1O | 1.02 | 0.589
CC(N)C12CC3CC(CC(C3)C1)C2 (configuration not stated) | 1.14 | 0.773
O=S(=O)(Nc1ccc(O)cc1)c1cccc2cccnc12 | 1.06 | 0.629
Oc1cccc(C(Nc2nccs2)c2ccc3cccnc3c2O)c1 (configuration not stated) | 1.09 | 0.912
CNCC(=O)OCc1cccnc1N(C)C(=O)OC(C)[n+]1cnn(C[C@](O)(c2cc(F)ccc2F)[C@@H](C)c2nc(-c3ccc(C#N)cc3)cs2)c1 (some centres not stated) | 1.02 | 0.736
COc1ccc(-n2cnc3cc(NCc4ccco4)ccc32)cc1 | 0.835 | 1.63
CCCCCOc1ccc(/C=C2\Oc3c(ccc(O)c3O)C2=O)c(O)c1 | 0.621 | 1.4
Cn1cncc1[C@@](N)(c1ccc(Cl)cc1)c1ccc2c(c1)c(-c1cccc(Cl)c1)cc(=O)n2C | 0.645 | 0.876
CN1c2ccc(Cl)cc2N(c2ccccc2)C(=O)c2cn(Cc3ccc(CN4CCOCC4)cc3)nc21 | 0.674 | 0.985
N#C/C(=C1/SC[C@H](c2ccc(Cl)cc2Cl)S1)n1ccnc1 | 0.983 | 1
CC1(C)[C@H](C(=O)O)N2C(=O)C[C@H]2S1(=O)=O | 0.965 | 1.35
O=C(O)c1sccc1S(=O)(=O)n1ccc2cc(Br)ccc21 | 0.657 | 0.741
CN(C)c1[nH]c(=O)ncc1F | 1.24 | 1.3
O=C(NCc1ncc(C(F)(F)F)cc1Cl)c1c(Cl)cccc1Cl | 1.3 | 1.42
CCCNc1ccc(S(=O)(=O)Nc2cc(C)on2)cc1 | 0.414 | 0.825
